Assay outcomes deposited in PubChem BioAssay by National Center for Advancing Translational Sciences (NCATS).
An excerpt weighted towards active compounds, which were near 12% of everything screened.
G9a inh: qHTS Assay for Inhibitors of Histone Lysine Methyltransferase G9a | Histone-lysine N-methyltransferase EHMT2 (Homo sapiens), Q96KQ7 | G9a H3K9 monomethylation, AlphaScreen, 2 h | Potency, µM (titrated, usually from 102 µM), usual class: inhibitors | 350,000 tested, 8.8% active; note: nearly all actives have a fitted effect of over 75% in size
Target sequence (Q96KQ7 913-1193 limits assumed): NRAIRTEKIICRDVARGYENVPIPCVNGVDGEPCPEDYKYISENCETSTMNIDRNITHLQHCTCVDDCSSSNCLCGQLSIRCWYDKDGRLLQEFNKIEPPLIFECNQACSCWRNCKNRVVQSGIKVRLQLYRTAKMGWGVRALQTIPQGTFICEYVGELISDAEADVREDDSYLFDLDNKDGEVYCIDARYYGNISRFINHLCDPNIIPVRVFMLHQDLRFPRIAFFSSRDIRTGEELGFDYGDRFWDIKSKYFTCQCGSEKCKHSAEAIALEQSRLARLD
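Compounds were preincubated with 20 nM G9a for 15 min, after which biotinylated H3K9 peptide (500 nM) and SAM (20 uM) started a 2 h room-temperature reaction. Monomethylated product was quantified by antibody-based AlphaScreen chemiluminescence.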
JMJD2A Tudor inh: qHTS Assay for Inhibitors of JMJD2A-Tudor Domain | Lysine-specific demethylase 4A (Homo sapiens), O75164 | AlphaScreen JMJD2A-Tudor / H3K4me3 peptide binding | Potency, µM (top dose mostly 114 µM), most hits filed as inhibitors | 390,000 tested, 4.4% active | AID 504339, 2011; note: nearly all actives have a fitted effect of over 50% in size
BAZ2B inh: qHTS Assay for Inhibitors of BAZ2B. Bromodomain adjacent to zinc finger domain protein 2B (Homo sapiens), Q9UIF8. AlphaScreen BAZ2B-H3K14Ac peptide displacement. Potency, µM (titrated, usually from 114 µM), actives largely listed as inhibitors. 360,000 tested, 4.4% active; note: nearly all actives have a fitted effect of over 60% in size
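In this displacement format the biotinylated H3(5-23) peptide acetylated at Lys14 serves as ligand at 50 nM, with BAZ2B at 50 nM in PBS pH 7.4 containing 0.01% Tween-20. Donor and acceptor beads are 10 ug/mL final.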
Sfp inh: qHTS Assay for Inhibitors of Bacillus subtilis Sfp phosphopantetheinyl transferase (PPTase); Biochemical Sfp PPTase activity, qHTS; Potency, µM, actives largely listed as inhibitors; 310,000 tested, 3.5% active;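 note: the enzyme is Sfp with the accession as filed and its product quenches rhodamine fluorescence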
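With Hepes-Na pH 7.6 buffer containing 10 mM MgCl2, Sfp (15 nM) modified BHQ-2-YbbR (12.5 uM) using rhodamine-CoA (5 uM). Two reads 30 minutes apart at 525/598 nm yielded each well's rate.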
L3MBTL1 block: qHTS Assay for the Inhibitors of L3MBTL1. Lethal(3)malignant brain tumor-like protein 1 (Homo sapiens), Q9Y468. AlphaScreen L3MBTL1–H3K9me1 peptide binding. Potency, µM (doses to about 57.1 µM), most hits filed as inhibitors. 230,000 tested, 0.66% active; note: nearly all actives have a fitted effect of over 60% in size
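AlphaScreen assay: L3MBTL1 (50 nM final) was preincubated 30 min at room temperature with biotinylated H3(1-15)K9me1 peptide (75 nM final), then 30 min with library compounds; streptavidin donor and nickel chelate acceptor beads (10 ug/mL final) added, 30 min dark.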
HP1b chromo inh: HTS for Inhibitors of HP1-beta Chromodomain Interactions with Methylated Histone Tails. Chromobox protein homolog 1 (Homo sapiens), P83916. AlphaScreen HP1-beta / biotin-H3K9me3 peptide binding. Potency, µM (series often up to 114 µM), usual class: inhibitors. 390,000 tested, 0.56% active. AID 540317, 2011; note: nearly all actives have a fitted effect of over 70% in size
Target sequence (P83916 whole entry, looked up): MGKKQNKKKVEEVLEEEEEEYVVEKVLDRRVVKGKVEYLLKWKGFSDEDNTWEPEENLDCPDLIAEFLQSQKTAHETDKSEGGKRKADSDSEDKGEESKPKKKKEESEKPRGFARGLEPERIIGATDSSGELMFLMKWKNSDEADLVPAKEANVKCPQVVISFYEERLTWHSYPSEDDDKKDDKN
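AlphaScreen: HP1-beta (50 nM) preformed 30 min with biotin-H3(1-18)K9me3 peptide (50 nM) in PBS pH 7.4, 0.01% Tween-20. Compound added for 30 min at RT, then streptavidin donor/nickel chelate acceptor beads (10 ug/mL) for 30 min.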
A number is an active result; – = inactive; ? = inconclusive; · = no result shown; ! = not confirmed by another sample; [ ] = dose if it differs, or a comment. Calls come from the whole dose curve; as a rule, active = well fitted curve in the direction sought with a large enough effect; inconclusive = small, poorly fitted or top-dose-only effect, or another doubt; inactive = no such curve, though single readings can be large; an effect the other way counts as inactive or inconclusive.

SMILES	G9a inh	JMJD2A Tudor inh	BAZ2B inh	Sfp inh	L3MBTL1 block	HP1b chromo inh
Cn1c(O)c(C(=Nc2ccccc2)SCc2ccccc2Cl)c(=O)n(C)c1=O	·	–	50.1µM	39.8µM	·	–
CNC(=O)[C@@H]1C[C@H]1[C@@H](NP(=O)(c1ccccc1)c1ccccc1)c1ccccc1	·	·	·	–	·	·
CN1C(=O)C(=Cc2ccc(OCC(=O)Nc3ccccc3)cc2)C(=O)N(C)C1=O	·	–	–	50.1µM	·	–
COP(=S)(OC)Oc1ccc(S(=O)(=O)N(C)C)cc1	10µM	·	·	35µM	·	·
Cc1ccc(N2C(=O)NC(=O)/C(=C\c3ccc(N4CCOCC4)cc3)C2=O)cc1	?	–	–	18µM	–	–
CCOP(=S)(OCC)Oc1ccc2c(C)c(Cl)c(=O)oc2c1	–	–	·	–	·	–
CN(C[C@H](Cc1ccccc1)N(C[C@H](Cc1ccccc1)N(CC1(c2ccccc2)CC1)N=O)N=O)N=O	–	–	?	–	–	–
COc1cc(C(c2c(C)[nH]n(-c3ccccc3)c2=O)c2c(C)[nH]n(-c3ccccc3)c2=O)cc(OC)c1OC	–[0.501 µM]	?	44.7µM	–	–	–
COc1ccc(CCNC(=O)c2ccc3c(c2)N(Cc2cccc(Cl)c2)C(=O)CS3)cc1OC	?	–	–	·	·	–
O=C1C=C2C=C[C@@H]3C[C@@]2(O1)[C@H]1CCCCN31	·	·	·	–	·	·
CCc1ccc(-n2nc(C)c3c2NC(=O)CSC3c2ccc(OC)cc2OC)cc1 (configuration not stated)	–	–	–	·	·	–
Cc1ccccc1CN1C(=O)C(C)N=C(c2ccccc2)c2ccccc21 (configuration not stated)	–	–	–	·	·	–
CCCC1(CCC)C(=O)NC(=NCc2ccccc2)NC1=O	45µM	–	–	–	–	–
CN1CCN(Cc2cc(C(C)(C)C)c(O)c(C(C)(C)C)c2)CC1	8.91µM	2.24µM	?	–	·	?
COc1ccccc1NC(=O)Cn1c(=O)n(-c2cccc(Cl)c2)c(=O)c2sc3ccccc3c21	–	–	–	·	·	–
O=C1CN=C(c2ccccc2)c2cc(Cl)ccc2N1CC1CC1	–[12.7 µM]	·	·	–	·	·
CC(C)=CCSc1nnc([C@@H](N)Cc2c[nH]c3ccccc23)o1	3.55µM	?	–	–	–[11.4 µM]	?
CCOc1ccc2nc(N=Nc3c(O)[nH]c(=O)[nH]c3=O)sc2c1	·	–[11.4 µM]	44.7µM	–	–	–
NC(=O)C1CCN(/C=C2\C(=O)NC(=O)N(Cc3ccco3)C2=O)CC1	?	79.4µM	?	?	·	?
COc1ccc(NC(=O)N2CCC3(CC2)CCN(C(=O)Oc2ccccc2)CC3)cc1	–[12.7 µM]	·	·	–	·	·
CCOC(=O)c1sc(N=Nc2c(O)[nH]c(=O)[nH]c2=O)c(C(=O)OCC)c1C	–	·	–	–	–	·
CN1C(=O)C(=Cc2ccccc2OS(=O)(=O)c2ccccc2)C(=O)N(C)C1=O	·	–	?	35µM	·	–
CCCOP(=O)(OCCC)c1nc(-c2ccccc2)oc1NCc1ccccc1	–	–	–	–	–	–
CCOP(=S)(OCC)Oc1cc(C)oc(=O)c1Cl	8.91µM	20µM	56.2µM	8.91µM	–	–
O=C1NC(=O)C(=Cc2ccccc2OCCOc2ccc([N+](=O)[O-])cc2)C(=O)N1	16µM	89µM	?	50µM	–	–
SMILES	G9a inh	JMJD2A Tudor inh	BAZ2B inh	Sfp inh	L3MBTL1 block	HP1b chromo inh
CCCCCCCCCCCCCCCCOC[C@@H](COP(=O)([O-])OCC[N+](C)(C)C)OC(C)=O	–	·	·	–	·	·
CSC(=Nc1ccccc1)c1c(O)n(C)c(=O)n(C)c1=O	?	–	–	56.2µM	–	–
C/C=C(/C)C(=O)O[C@H]1C(C)=C2C([C@@H]1OC(=O)CCCCCCC)[C@@](C)(OC(C)=O)C[C@@H](OC(=O)CCC)[C@@]1(O)[C@H]2OC(=O)[C@@]1(C)O (some centres not stated)	–[12.7 µM]	·	·	·	·	·
Cc1[nH]c(=S)c(C#N)c2c1CCCC2	1.78µM	20µM	?	–	·	–
CCOC(=O)c1c(C)[nH]c(C)c1S(=O)(=O)N1CCC(C(=O)N2CCN(c3ccc(Cl)cc3)CC2)CC1	–	?	?	·	·	–
COc1ccc(/C=C/C=C2C(=O)NC(=S)NC2=O)cc1	·	–	·	·	·	–
O=c1[nH]c(=S)n(-c2cccc(Cl)c2)c(O)c1/C=N/N1CCOCC1	?	–	–	–	·	–
O=C1NC(=O)N(c2ccc(F)cc2)C(=O)/C1=C/c1ccc(N2CCOCC2)cc1	40µM	–	–	40µM	·	–
O=c1cccc2n1CC1CC2CN(Cc2c(F)cccc2Cl)C1 (configuration not stated)	44.7µM	56.2µM	?	–	–	–
CN(C)[C@@H]1C(=O)C(C(N)=O)=C(O)[C@@]2(O)C(=O)C3=C(O)c4c(O)cccc4[C@@](C)(O)[C@H]3[C@H](O)[C@@H]12	11.2µM	1.41µM!	2.82µM	44.7µM	1µM!	3.98µM!
CCCCCC(O)C1C(=O)OC(C)C(O)\C=C/C=C\C=C/C=C\C=C(\C)C(O)C(O)C(O)CC(O)CC(O)CC(O)CC(O)CC1O (configuration not stated)	–[12.7 µM]	·	·	–	·	·
CC1OC(C[N+](C)(C)C)CC1O (configuration not stated)	–	–	–	·	–	–
CCCCCCC1CC(C)(C(=O)CNc2nncs2)OC1=O (configuration not stated)	14µM	–	–	–	–	–
CC(Cc1ccc(C(C)(C)C)cc1)CN1CC(C)OC(C)C1 (configuration not stated)	·	·	·	–	·	·
O=C1NC(=O)N(Cc2ccccc2)C(=O)/C1=C/c1cnn(-c2ccccc2)c1	5.6µM	·	?	–	·	·
CC1=C(O)C(=O)C=C2C1=CC=C1[C@]2(C)CC[C@@]2(C)C3C[C@](C)(C(=O)O)CC[C@@]3(C)CC[C@@]12C (some centres not stated)	?	·	·	–	·	·
COC(=O)C1=C(c2ccccc2OCc2ccccc2)C[C@@H]2CC[C@H]1N2C(=O)NCc1ccc(N(C)C)cc1	–[0.501 µM]	20µM	28µM	·	?	–
O=C(Oc1ccccc1)N(c1ccccc1)c1ccccc1	·	–	–	–	–	–
O[C@@H]1CCCN2C[C@@H](O)[C@@H](O)C12 (some centres not stated)	–	·	·	–	·	·
O=C1NC(=S)N(c2ccccc2)C(=O)/C1=C/c1ccco1	–[0.501 µM]	3.2µM	20µM	22µM	–[2.29 µM]	2.8µM
O=c1[nH]c(=O)n(CCC2=CCCCC2)c(O)c1C=NCc1cccnc1	50.1µM	–	–	–	–	–
CC[C@H]1CN(C)C[C@@]2(C(=O)OC)Cc3c([nH]c4ccccc34)C(=O)C[C@@H]12	·	–	·	·	·	–
CN(C)[C@@H]1C(=O)C(C(N)=O)=C(O)[C@@]2(O)C(=O)C3=C(O)c4c(O)ccc(Cl)c4[C@@](C)(O)[C@H]3C[C@@H]12	?	56.2µM	17.8µM	–	·	–
CCOc1cc(C=C2C(=O)NC(=S)NC2=O)ccc1O	·	32µM	·	·	·	?
CN1CC[C@@]2(CCCN(C(=O)Oc3ccccc3)C2)C1	–[12.7 µM]	·	·	–	·	·
